Assay in all cases: DAPPL (digital affinity profiling via proximity ligation, sequencing); 10 mM Tris-HCl pH 7.5, 50 mM NaCl, 1 mM DTT, 4% glycerol, room temperature, 30 min; GST-TFs on glutathione beads, 16-mer random dsDNA library, 0.1% formaldehyde crosslink after washing; high values mean tight binding
Common to all, as to conditions: protein: recombinant; tags: N-terminal GST; dsDNA, one strand shown

For one assay, the target named is T1, FEV (Homo sapiens, UniProt Q99581 1-238).
T1 sequence: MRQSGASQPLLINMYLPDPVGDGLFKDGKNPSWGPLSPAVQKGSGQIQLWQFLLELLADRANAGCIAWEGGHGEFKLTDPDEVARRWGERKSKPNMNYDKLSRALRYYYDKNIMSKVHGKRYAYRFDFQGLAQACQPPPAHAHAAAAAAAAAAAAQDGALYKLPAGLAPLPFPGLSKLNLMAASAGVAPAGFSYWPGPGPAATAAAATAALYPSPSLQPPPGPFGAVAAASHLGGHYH
In short, it runs like this: (§1)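 Beads coated with glutathione captured GST-fused human transcription factors that had been expressed in yeast, and the factors were then given DNA barcodes and pooled with a tag-only sample. The pools were incubated with 200 nmole of a random double-stranded 16-mer DNA library in Tris/NaCl/DTT/glycerol buffer for 30 min at room temperature, washed, crosslinked with 0.1% formaldehyde and proximity-ligated with BsaI/T4 ligase at 37 °C for 1 h. PCR amplification and Illumina NextSeq500 sequencing came last. Binding signal is each hexamer's read frequency for a factor divided by its frequency for the tag-only sample.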

The target of a further assay is ETV5 (Homo sapiens, UniProt P41161 1-510). In short, it runs like this:
as §1

Another assay concerns the target T2, SPIC (Homo sapiens, UniProt Q8N5J4 1-248).
T2 sequence: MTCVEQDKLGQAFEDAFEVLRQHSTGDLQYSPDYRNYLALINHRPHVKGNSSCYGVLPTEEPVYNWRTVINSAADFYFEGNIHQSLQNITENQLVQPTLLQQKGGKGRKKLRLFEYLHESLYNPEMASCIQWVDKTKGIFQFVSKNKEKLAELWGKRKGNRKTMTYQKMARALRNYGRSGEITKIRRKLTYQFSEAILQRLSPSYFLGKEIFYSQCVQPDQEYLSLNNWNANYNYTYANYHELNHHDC
In short, it runs like this: as §1

The next assay deals with ELF4 (Homo sapiens, UniProt Q99607 1-663). The method in brief: as §1
Chain of ELF4 (Q99607 whole entry): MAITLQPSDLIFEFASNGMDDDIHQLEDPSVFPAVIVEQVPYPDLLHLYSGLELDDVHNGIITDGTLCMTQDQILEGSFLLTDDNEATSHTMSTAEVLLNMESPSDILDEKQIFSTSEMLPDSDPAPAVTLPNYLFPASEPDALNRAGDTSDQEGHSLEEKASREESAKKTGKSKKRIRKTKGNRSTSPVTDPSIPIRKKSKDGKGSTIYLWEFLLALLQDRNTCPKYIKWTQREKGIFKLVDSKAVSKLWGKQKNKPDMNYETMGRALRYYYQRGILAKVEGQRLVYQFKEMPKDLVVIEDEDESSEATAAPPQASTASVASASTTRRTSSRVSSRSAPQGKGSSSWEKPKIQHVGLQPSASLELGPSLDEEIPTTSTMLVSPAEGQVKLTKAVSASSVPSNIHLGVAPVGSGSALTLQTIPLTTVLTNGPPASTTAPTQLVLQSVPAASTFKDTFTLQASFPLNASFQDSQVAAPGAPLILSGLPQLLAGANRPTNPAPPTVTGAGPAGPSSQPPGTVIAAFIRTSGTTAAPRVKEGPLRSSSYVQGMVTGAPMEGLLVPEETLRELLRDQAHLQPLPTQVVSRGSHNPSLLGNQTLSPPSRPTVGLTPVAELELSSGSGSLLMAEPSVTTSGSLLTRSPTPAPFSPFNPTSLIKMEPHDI
The next assay addresses T3, ELK4 (Homo sapiens, UniProt P28324-2 1-405).
T3 sequence: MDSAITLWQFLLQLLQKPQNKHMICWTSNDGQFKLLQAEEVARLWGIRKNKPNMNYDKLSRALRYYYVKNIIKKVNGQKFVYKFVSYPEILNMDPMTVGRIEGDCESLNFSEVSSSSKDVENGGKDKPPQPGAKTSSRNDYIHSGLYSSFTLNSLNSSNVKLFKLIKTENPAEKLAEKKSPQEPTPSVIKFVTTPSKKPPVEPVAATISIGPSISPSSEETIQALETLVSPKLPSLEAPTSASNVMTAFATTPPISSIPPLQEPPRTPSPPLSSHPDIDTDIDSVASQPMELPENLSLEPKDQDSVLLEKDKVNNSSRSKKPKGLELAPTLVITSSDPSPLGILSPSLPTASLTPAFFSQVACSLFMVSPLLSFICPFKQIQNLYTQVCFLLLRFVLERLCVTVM
In short, it runs like this: as §1

The target of another assay is T4, ETV2 (Homo sapiens, UniProt O00321 1-342).
T4 sequence: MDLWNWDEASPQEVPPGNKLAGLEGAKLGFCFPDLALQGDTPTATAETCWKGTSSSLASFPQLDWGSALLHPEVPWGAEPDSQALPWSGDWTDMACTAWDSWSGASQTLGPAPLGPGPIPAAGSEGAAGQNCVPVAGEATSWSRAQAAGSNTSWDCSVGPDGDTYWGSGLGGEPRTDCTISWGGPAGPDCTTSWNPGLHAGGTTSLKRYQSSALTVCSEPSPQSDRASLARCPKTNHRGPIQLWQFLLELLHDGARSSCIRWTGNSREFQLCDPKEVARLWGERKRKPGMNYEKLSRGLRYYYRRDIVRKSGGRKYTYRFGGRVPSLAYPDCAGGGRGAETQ
In short, it runs like this:
as §1

A further assay addresses ETV1 (Homo sapiens, UniProt P50549 1-477). The method in brief: as §1
For another assay, the target named is T5, ELF3 (Homo sapiens, UniProt P78545 1-371).
T5 sequence: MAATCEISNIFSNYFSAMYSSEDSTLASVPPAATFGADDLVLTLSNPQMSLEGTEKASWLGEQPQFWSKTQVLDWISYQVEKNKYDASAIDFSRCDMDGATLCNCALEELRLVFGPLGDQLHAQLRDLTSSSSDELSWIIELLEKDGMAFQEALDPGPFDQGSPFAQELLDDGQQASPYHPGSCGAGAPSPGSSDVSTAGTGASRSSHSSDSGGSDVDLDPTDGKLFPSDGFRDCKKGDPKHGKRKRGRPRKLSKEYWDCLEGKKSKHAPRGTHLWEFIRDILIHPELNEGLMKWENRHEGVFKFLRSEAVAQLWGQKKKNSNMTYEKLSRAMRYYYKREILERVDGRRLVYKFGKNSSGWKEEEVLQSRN
The method in brief:
as §1

For another assay, the target named is CRX (Homo sapiens, UniProt O43186 1-299). The method in brief: as §1
Chain of CRX (O43186 whole entry): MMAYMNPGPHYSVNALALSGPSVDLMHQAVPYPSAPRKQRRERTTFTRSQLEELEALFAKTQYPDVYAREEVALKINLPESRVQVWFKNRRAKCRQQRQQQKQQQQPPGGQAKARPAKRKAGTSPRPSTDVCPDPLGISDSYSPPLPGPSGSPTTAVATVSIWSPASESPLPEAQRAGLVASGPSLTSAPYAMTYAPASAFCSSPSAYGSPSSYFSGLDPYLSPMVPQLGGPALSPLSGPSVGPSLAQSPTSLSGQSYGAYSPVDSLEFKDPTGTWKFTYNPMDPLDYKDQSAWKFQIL

Chain of ETV1 (P50549 whole entry): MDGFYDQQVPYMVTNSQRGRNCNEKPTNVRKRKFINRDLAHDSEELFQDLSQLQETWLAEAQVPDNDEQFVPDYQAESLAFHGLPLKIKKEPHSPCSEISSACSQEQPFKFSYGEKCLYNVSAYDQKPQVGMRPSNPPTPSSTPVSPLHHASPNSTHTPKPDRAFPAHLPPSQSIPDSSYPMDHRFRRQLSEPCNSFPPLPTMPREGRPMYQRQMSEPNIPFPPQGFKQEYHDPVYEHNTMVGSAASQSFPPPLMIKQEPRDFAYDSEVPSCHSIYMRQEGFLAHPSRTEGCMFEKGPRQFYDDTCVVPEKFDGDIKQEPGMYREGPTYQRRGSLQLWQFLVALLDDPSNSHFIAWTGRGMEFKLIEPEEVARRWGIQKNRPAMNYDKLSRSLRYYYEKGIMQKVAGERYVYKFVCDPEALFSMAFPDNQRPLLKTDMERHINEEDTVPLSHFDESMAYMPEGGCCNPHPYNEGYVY
Chain of ETV5 (P41161 whole entry): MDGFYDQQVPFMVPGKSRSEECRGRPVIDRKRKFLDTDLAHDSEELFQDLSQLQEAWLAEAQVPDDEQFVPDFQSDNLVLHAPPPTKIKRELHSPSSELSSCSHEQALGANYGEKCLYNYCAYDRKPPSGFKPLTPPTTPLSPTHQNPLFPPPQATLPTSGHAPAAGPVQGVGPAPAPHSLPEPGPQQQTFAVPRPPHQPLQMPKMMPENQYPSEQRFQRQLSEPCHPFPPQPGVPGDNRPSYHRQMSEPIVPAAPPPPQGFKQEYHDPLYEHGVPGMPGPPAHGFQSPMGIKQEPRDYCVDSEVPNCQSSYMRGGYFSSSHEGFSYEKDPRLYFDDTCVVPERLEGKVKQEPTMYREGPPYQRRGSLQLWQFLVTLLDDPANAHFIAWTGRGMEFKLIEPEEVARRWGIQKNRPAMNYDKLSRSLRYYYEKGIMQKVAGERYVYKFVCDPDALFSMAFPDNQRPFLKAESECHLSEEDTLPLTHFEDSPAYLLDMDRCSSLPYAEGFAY

As for CAACCA, the binding signal was 1.12 fold enrichment (6-mer frequency, TF over GST control) with FEV; 1.13 fold enrichment (6-mer frequency, TF over GST control) with ETV5; 1.02 fold enrichment (6-mer frequency, TF over GST control) with SPIC; 1.11 fold enrichment (6-mer frequency, TF over GST control) with ELF4; 1.07 fold enrichment (6-mer frequency, TF over GST control) in the assay with ELK4; 1.09 fold enrichment (6-mer frequency, TF over GST control) with ETV2. Further, in the assay with ETV1, the binding signal was 1.09 fold enrichment (6-mer frequency, TF over GST control).
For the sequence ATGTTG, the binding signal with FEV is 1.21 fold enrichment (6-mer frequency, TF over GST control); with ETV5, 1.3 fold enrichment (6-mer frequency, TF over GST control); with SPIC, 1.1 fold enrichment (6-mer frequency, TF over GST control); with ELF4, 1.2 fold enrichment (6-mer frequency, TF over GST control); with ELK4, 1.25 fold enrichment (6-mer frequency, TF over GST control); with ELF3 it was 1.11 fold enrichment (6-mer frequency, TF over GST control). In addition, the binding signal with CRX is 1.04 fold enrichment (6-mer frequency, TF over GST control); with ETV1, 1.32 fold enrichment (6-mer frequency, TF over GST control).
For the sequence TGCCTA, the binding signal in the assay with FEV was 1.05 fold enrichment (6-mer frequency, TF over GST control); in the assay with ETV5, 1 fold enrichment (6-mer frequency, TF over GST control); with SPIC, 1.18 fold enrichment (6-mer frequency, TF over GST control); with ELF4 it was 1.09 fold enrichment (6-mer frequency, TF over GST control); with ELK4 it was 1.24 fold enrichment (6-mer frequency, TF over GST control); with ETV2 it was 1.17 fold enrichment (6-mer frequency, TF over GST control). In the assay with CRX, the binding signal was 1.08 fold enrichment (6-mer frequency, TF over GST control).
ACGGCC: the binding signal in the assay with FEV was 1.06 fold enrichment (6-mer frequency, TF over GST control); with ETV5 it was 1.14 fold enrichment (6-mer frequency, TF over GST control); with SPIC, 1.03 fold enrichment (6-mer frequency, TF over GST control); with ELF4, 1.15 fold enrichment (6-mer frequency, TF over GST control); in the assay with ELK4, 1.06 fold enrichment (6-mer frequency, TF over GST control); with ETV2, 1.01 fold enrichment (6-mer frequency, TF over GST control). The binding signal with ETV1 is 1.05 fold enrichment (6-mer frequency, TF over GST control).
As to CGTATG, the binding signal is 1.09 fold enrichment (6-mer frequency, TF over GST control) with ETV5; 1.07 fold enrichment (6-mer frequency, TF over GST control) with SPIC; 1.04 fold enrichment (6-mer frequency, TF over GST control) in the assay with ELF4; 1 fold enrichment (6-mer frequency, TF over GST control) with ELK4; 1.09 fold enrichment (6-mer frequency, TF over GST control) in the assay with ETV2; 1.04 fold enrichment (6-mer frequency, TF over GST control) with ETV1.
For the sequence GCTGGC, the binding signal in the assay with FEV is 1.06 fold enrichment (6-mer frequency, TF over GST control); in the assay with ETV5, 1.02 fold enrichment (6-mer frequency, TF over GST control); in the assay with SPIC, 1.12 fold enrichment (6-mer frequency, TF over GST control); in the assay with ELF4 it was 1.15 fold enrichment (6-mer frequency, TF over GST control); with ELK4, 1.1 fold enrichment (6-mer frequency, TF over GST control); with ETV2, 1.07 fold enrichment (6-mer frequency, TF over GST control).
For CCCCGC, the binding signal with FEV is 1.14 fold enrichment (6-mer frequency, TF over GST control); with ETV5, 1.18 fold enrichment (6-mer frequency, TF over GST control); with SPIC, 1.34 fold enrichment (6-mer frequency, TF over GST control); with ELF4 it was 1.24 fold enrichment (6-mer frequency, TF over GST control); with ELK4, 1.36 fold enrichment (6-mer frequency, TF over GST control); with ELF3 it was 1.29 fold enrichment (6-mer frequency, TF over GST control). Besides, the binding signal with CRX is 1.01 fold enrichment (6-mer frequency, TF over GST control); with ETV1, 1.17 fold enrichment (6-mer frequency, TF over GST control).
Regarding GGGCTA, the binding signal with FEV is 1.04 fold enrichment (6-mer frequency, TF over GST control); with ETV5 it was 1.06 fold enrichment (6-mer frequency, TF over GST control); with SPIC, 1.23 fold enrichment (6-mer frequency, TF over GST control); with ELF4, 1.17 fold enrichment (6-mer frequency, TF over GST control); with ELK4 it was 1.29 fold enrichment (6-mer frequency, TF over GST control); in the assay with ELF3 it was 1 fold enrichment (6-mer frequency, TF over GST control). In addition, the binding signal with CRX was 1.15 fold enrichment (6-mer frequency, TF over GST control); with ETV1 it was 1.11 fold enrichment (6-mer frequency, TF over GST control).
In the case of TGGCCC, the binding signal was 1.09 fold enrichment (6-mer frequency, TF over GST control) with FEV; 1.12 fold enrichment (6-mer frequency, TF over GST control) with ETV5; 1.18 fold enrichment (6-mer frequency, TF over GST control) with SPIC; 1.14 fold enrichment (6-mer frequency, TF over GST control) with ELF4; 1.19 fold enrichment (6-mer frequency, TF over GST control) with ELK4; 1.18 fold enrichment (6-mer frequency, TF over GST control) with ETV2. Besides, the binding signal with ETV1 is 1.15 fold enrichment (6-mer frequency, TF over GST control).

Values taken from publication PMC7862700, “An all-to-all approach to the identification of sequence-specific readers for epigenetic DNA modifications on cytosine”.
